Bioassay records (PubChem)
Compounds with a hit are over-represented: about 10% of the library has one in this group of screens.
JMJD2A Tudor inh: JMJD2A Tudor domain (human) inhibition. O75164. AlphaScreen JMJD2A-Tudor / H3K4me3 peptide binding. Potency, µM (series often up to 114 µM), without a hit: at the highest dose activity change, negative = inhibition, usual class: inhibitors. 4.4% of 390,000 active. AID 504339; further: on the % scale 0 is the no-effect control and ±100 the full control effect; nearly all actives have a fitted effect of over 50% in size
Target sequence (O75164 whole entry, looked up, the tested form may be a part): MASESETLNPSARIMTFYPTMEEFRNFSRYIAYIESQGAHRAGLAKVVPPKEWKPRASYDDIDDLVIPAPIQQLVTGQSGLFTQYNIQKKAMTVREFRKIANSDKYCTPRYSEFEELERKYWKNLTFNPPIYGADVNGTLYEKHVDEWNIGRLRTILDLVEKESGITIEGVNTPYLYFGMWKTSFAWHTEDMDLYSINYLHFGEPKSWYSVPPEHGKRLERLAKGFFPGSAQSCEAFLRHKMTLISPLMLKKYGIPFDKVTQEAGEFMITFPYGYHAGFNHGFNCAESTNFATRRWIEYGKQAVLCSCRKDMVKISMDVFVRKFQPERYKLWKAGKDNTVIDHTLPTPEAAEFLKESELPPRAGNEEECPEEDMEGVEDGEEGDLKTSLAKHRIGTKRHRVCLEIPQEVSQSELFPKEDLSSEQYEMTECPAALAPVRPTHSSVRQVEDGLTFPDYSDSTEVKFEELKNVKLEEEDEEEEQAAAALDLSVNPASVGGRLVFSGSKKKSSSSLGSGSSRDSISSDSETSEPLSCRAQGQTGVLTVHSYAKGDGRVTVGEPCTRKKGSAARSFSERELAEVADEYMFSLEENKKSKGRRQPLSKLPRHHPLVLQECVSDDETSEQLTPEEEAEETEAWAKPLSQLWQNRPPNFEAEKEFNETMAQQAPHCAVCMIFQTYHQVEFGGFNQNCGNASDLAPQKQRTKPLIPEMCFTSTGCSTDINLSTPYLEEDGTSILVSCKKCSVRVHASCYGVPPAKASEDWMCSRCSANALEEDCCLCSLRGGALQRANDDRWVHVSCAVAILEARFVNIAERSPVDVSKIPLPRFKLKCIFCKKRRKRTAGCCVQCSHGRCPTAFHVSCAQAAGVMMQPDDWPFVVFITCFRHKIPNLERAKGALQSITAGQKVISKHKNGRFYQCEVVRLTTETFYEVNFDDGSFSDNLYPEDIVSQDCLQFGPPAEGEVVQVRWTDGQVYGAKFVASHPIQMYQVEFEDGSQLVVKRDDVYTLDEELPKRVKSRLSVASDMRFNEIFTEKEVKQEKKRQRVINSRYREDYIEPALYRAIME
BAZ2B inh: blocks human BAZ2B. Q9UIF8. AlphaScreen BAZ2B-H3K14Ac peptide displacement. Potency, µM (titrated, usually from 114 µM), without a hit: top-dose activity change, negative = inhibition, usual class: inhibitors. 4.4% of 360,000 active. AID 504333; further: on the % scale 0 is the no-effect control and ±100 the full control effect; nearly all actives have a fitted effect of over 60% in size
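BAZ2B 50 nM plus b-H3(5-23)K14Ac 50 nM, PBS pH 7.4/0.01% Tween-20, 30 min RT; compound added (max 110 uM), 30 min RT; streptavidin donor/Ni-chelate acceptor beads 10 ug/mL final, 20 min dark; AlphaScreen read.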
G9a inh: blocks human histone lysine methyltransferase G9a; Q96KQ7; G9a H3K9 monomethylation, AlphaScreen, 2 h; Potency, µM (highest dose often 102 µM), inactives show top-dose activity, negative = inhibition, most hits filed as inhibitors; 8.8% of 350,000 active; AID 504332; further: on the % scale 0 is the no-effect control and ±100 the full control effect; nearly all actives have a fitted effect of over 75% in size
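AlphaScreen read-out: biotin-H3K9 peptide (500 nM) methylation by 20 nM enzyme with 20 uM SAM, 2 h at room temperature after 15 min compound preincubation; anti-monomethyl H3K9 antibody plus donor/acceptor beads, 10 min dark.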
GLS inhibitor: blocks human kidney-isoform glutaminase activity; 0.21% of 410,000 active; GLS enzymatic activity, qHTS titration; O94925; Potency, µM (titrated, usually from 45.5 µM), for the others: top-dose activity change, negative = inhibition, actives largely listed as inhibitors; further: on the % scale 0 is the no-effect control and ±100 the full control effect
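hKGA in 45 mM KH2PO4 (pH 8.2), 0.02% Tween-20 with compound, then 1mM L-Glutamine (stock as added) plus glutamate oxidase/HRP/Amplex red coupling mix. Fluorescence read initially and after 30 min at RT; signal change reflects glutamate formation.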
HP1b binding inh: HP1-beta chromodomain-methylated histone interaction inhibition. P83916. AlphaScreen HP1-beta / biotin-H3K9me3 peptide binding. Potency, µM (series often up to 114 µM), inactives show at the top dose activity change, negative = inhibition, actives largely listed as inhibitors. 0.56% of 390,000 active. AID 540317; further: nearly all actives have a fitted effect of over 70% in size
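HP1-beta protein (50 nM final) preincubated 30 min at room temperature with biotinylated H3(1-18)K9me3 peptide (50 nM) in PBS pH 7.4, 0.01% Tween-20, then compound added for 30 min. AlphaScreen streptavidin donor/nickel chelate acceptor beads (10 ug/mL final), 30 min dark, luminescence read.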
* = called active by the depositor; ? = inconclusive; nt = no result given; [ ] = remark or other dose. The call rests on the fitted dose curve; in most records, active means well fitted curve in the direction sought with a large enough effect; inconclusive means small, poorly fitted or top-dose-only effect, or another doubt; inactive means no such curve, though single readings can be large; an effect the other way counts as inactive or inconclusive. Potency means the concentration at half of the fitted maximal effect.

SMILES	JMJD2A Tudor inh	BAZ2B inh	G9a inh	GLS inhibitor	HP1b binding inh
CC1(C(=O)O)CCC2(C)CCC3(C)C(=CC(=O)C4C5(C)CCC(O)C(C)(C)C5CCC43C)C2C1 (configuration not stated)	nt	nt	-5.9%[12.7 µM]	1.2%	nt
CSc1nc(SCCO)c2sc3nc(-c4ccco4)c4c(c3c2n1)CC(C)(C)OC4	?	31.6µM*	?	?	14.5%
CCCCN1C(=O)/C(=C2\SC(N3CCCCC3)=NC2=O)c2ccccc21	56.2µM*	-84.4%	15.8µM*	-4.8%	15.8µM*
Cc1ccc2c(CC(=O)Nc3ccc(S(=O)(=O)N4CCCCC4)cc3)coc2c1C	-19.1%	?	-6.8%[59 µM]	0.5%	13.6%
COc1ccc(NC(=S)NNC(=O)COc2ccc(Cl)cc2Cl)cc1	?	-30.0%	20µM*	11.8%	-25.5%
O=c1c2ccccc2cnn1Cc1n[nH]c(=S)n1-c1ccccc1Cl	31.6µM*	-29.5%	4.47µM*	4.9%	39.7%
CCS(=O)(=O)N1CCN(C(C)CCc2ccccc2)CC1 (configuration not stated)	8.91µM*	?	?	10.9%	?
COc1cccc(C(=O)Oc2c(CN3CCOCC3)cc(Cl)c3cccnc23)c1	50.1µM*	44.7µM*	-33.1%	-2.2%	32.9%
Cn1c(N)c(C(=O)COC(=O)C2(c3ccc(Cl)cc3)CCCC2)c(=O)n(C)c1=O	3.16µM*	-5.6%	-1.9%[12.7 µM]	?	-5.7%
Cn1c(CNS(=O)(=O)c2ccc(Br)cc2)n[nH]c1=S	7.94µM*	4.8%	22.4µM*	21.9%	12.0%
CC(OC(=O)c1ccc(S(C)(=O)=O)c([N+](=O)[O-])c1)C(=O)NC1C2CC3CC(C2)CC1C3 (configuration not stated)	nt	nt	nt	-0.6%	nt
CC1CCN(CC(=O)N2CCc3ccccc32)CC1	-2.3%	1.0%	53.1%	1.9%	44.4%
COC(=O)c1n[nH]n(-c2ccccc2)c1=O	7.5%	-13.0%	15.5%[59 µM]	4.2%	27.2%
CCOC(=O)CCC(NC(=O)c1cncc(O)c1)C(=O)OCC (configuration not stated)	44.7µM*	?	?	-2.1%	9.4%
O=C(CN1C(=O)COc2ccc(S(=O)(=O)NC3CCCC3)cc21)Nc1ccc(Cl)cc1	-10.6%	-3.1%	1.2%[59 µM]	-2.9%	18.8%
Cc1ccc(NC(=O)CCC(=O)NNC(=O)c2ccccc2[N+](=O)[O-])c(C)c1	-2.1%	-7.9%	50.1µM*	14.2%	31.9%
Cc1ncn(-c2ccccc2)c1-c1ccccc1	?	50.1µM*	20.5%[2.33 µM]	1.6%	-4.5%
CCOc1cc(C2C(C(=O)OC)=C(C)NC3=C2C(=O)c2ccccc23)c(Br)cc1OC (configuration not stated)	-25.6%	-25.9%	-7.8%[59 µM]	3.1%	-12.4%
O=C(COc1ccc(Cl)cc1)NCc1nnc(SCC(=O)Nc2ccc3c(c2)OCCO3)o1	79.4µM*	6.4%	18.5%[59 µM]	7.2%	?
Nc1nc(-c2ccc3c(c2)OCCO3)cs1	-34.8%	nt	?	17.3%	0.1%
O=C(CSc1nnc(-c2cccs2)n1CC1CCCO1)c1cc2ccccc2o1 (configuration not stated)	-30.1%	-29.5%	44.7µM*	?	18.8%
COc1cccc(NC(=S)N(CCCN2CCCC2)Cc2cccn2Cc2ccc(Cl)cc2)c1	44.7µM*	-37.7%	39.8µM*	-3.9%	?
CCOC(=O)C(=CNNc1c(C)csc1C(=O)OC)C(=O)OCC	-19.8%	-22.5%	8.91µM*	19.8%	43.0%
S=c1[nH]nc(CSc2nc3ccccc3s2)o1	44.7µM*	?	1.58µM*	34.3%	2.7%
CCSc1nnc(SCC(=O)NC2CCCCC2)s1	-14.4%	8.2%	6.6%[2.33 µM]	-8.7%	16.6%
SMILES	JMJD2A Tudor inh	BAZ2B inh	G9a inh	GLS inhibitor	HP1b binding inh
O=C(NC(=S)NCc1ccc(F)cc1)c1ccccc1	-9.7%	-13.2%	50.1µM*	7.7%	8.4%
Cc1sc2nc(C3CC3)nc(N3CCN(C(=O)c4ccccc4F)CC3)c2c1C	-31.0%	-38.3%	44.7µM*	0.3%	4.7%
COc1cc(NC(=O)c2cc3c(=O)n(Cc4ccco4)ccc3nc2C)cc(OC)c1OC	-11.3%	-0.3%	-0.3%[59 µM]	7.0%	22.4%
CN(C1CCCCC1)S(=O)(=O)c1cc2c3c(c1)CCN3C(=O)CC2	3.1%	6.7%	-4.9%	-2.7%	42.8%
COc1cccc(/C=N/NC(=O)CCc2n[nH]c(=O)[nH]c2=O)c1O	-18.2%	2.4%	-11.0%	5.7%	12.4%
C=CCN1CCN(C(c2cc(OC)ccc2OC)c2nnnn2CC2CCCO2)CC1 (configuration not stated)	-14.4%[11.4 µM]	nt	12.6µM*	-12.5%	9.4%
FC(F)(F)c1ccc(Cl)c(N/N=C/c2ccc(N3CCOCC3)s2)c1	?	-30.9%	3.98µM*	-10.1%	-12.2%
C[C@@H]1CN([C@H](C)CO)C(=O)CCCn2cc(nn2)CO[C@H]1CN(C)S(=O)(=O)c1ccc2ccccc2c1	nt	nt	nt	-3.6%	nt
CC(C)n1ncc2c(C(=O)N3CCN(Cc4ccc(Br)s4)CC3)cc(C3CC3)nc21	-28.7%	-29.5%	?	1.7%	17.2%
N#Cc1ccc(CN2CC3(CCN(C(=O)c4ccco4)CC3)C2)cc1	nt	nt	0.9%[12.7 µM]	nt	nt
CCOC(=O)C1=C(C)NC2=C(C(=O)C(C(=O)OC)C(C)C2)C1c1ccc(OC)c(O)c1 (configuration not stated)	38.9%	5.4%	16.9%[0.0925 µM]	26.6%	17.8%
CC(=O)OCCCCCCCCCCC[N+]1(C)CCCCC1	-1.7%	-21.2%	44.7µM*	-2.2%	18.6%
CCSC1=NC2(CCN(C(=O)NC3CCCCC3)CC2)N=C1c1ccc(OC)cc1	-20.7%	18.6%[57.1 µM]	-4.6%[59 µM]	4.5%	31.2%
CC1CN(C(=O)COc2ccc3ccccc3c2)CC(C)O1 (configuration not stated)	0.0%	nt	nt	-4.5%	25.8%
CC(C)C[C@@H](CN)NC(=O)c1nc[nH]c1C(=O)N[C@@H](Cc1c[nH]c2ccccc12)C(=O)CNC[C@H](C)NC(=O)c1nc[nH]c1C(=O)N[C@@H](C)C(=O)O	56.2µM*	nt	nt	?	13.9%
CCCCOC(=O)c1ccc(NC(=O)CSc2nc3c(c(=O)[nH]2)CCC3)cc1	-18.9%	-4.6%	?	-5.6%	27.4%
NC(=O)c1ccc(NC(=O)COC(=O)/C=C/c2ccc(Br)o2)cc1	20µM*	nt	nt	?	?
Cc1ccc(C2=Nc3ccccc3N(CC(=O)Nc3ccccc3F)C(=O)C2)cc1C	-28.3%	-21.1%	7.4%[59 µM]	-9.5%	39.0%
c1ccc(CN2CCN(CCOCCOc3cccc4ccccc34)CC2)cc1	1.78µM*	22.4µM*	nt	-6.5%	20µM*
CCCN1Cc2cccc(C(=O)Nc3cccc(C(=O)OCC)c3)c2C1=O	10.0%	nt	14.3%[59 µM]	-0.6%	68.3%
CN(C)CCCN(C(=O)CCS(=O)(=O)c1ccccc1)c1nc2cc3c(cc2s1)OCO3	-20.5%	-10.8%	nt	-7.0%	35.4%
CC(C)Oc1ccc(CNC(=O)CN2C(=O)c3cccnc3Oc3ccc(Cl)cc32)cc1	-23.1%	-5.1%	-29.5%[59 µM]	-12.5%	29.0%
Cc1ccc2c(c1)C1(C(=O)N2)N2CCCC2C(C(=O)c2ccc3ccccc3c2)C12C(=O)Nc1ccccc12 (configuration not stated)	50.1µM*	?	?	-10.3%	?
COCCc1ccc(OC[C@H](O)CNC(C)C)cc1	nt	nt	-7.7%[12.7 µM]	-3.1%	nt
